Assay results published in PubChem BioAssay.
Activity calls are given as the source filed them.

Legend:
[1] = binders of probe aFSTL3 on microarray, primary screen, stem cell growth factor project, biochemical, small-molecule microarray, fluorescence 635/667 (AID 1064); conditions: higher = more signal;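 also: measures binding of the biotinylated anti-FSTL3 antibody to printed compounds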
[2] = binders from COS7 lysate, DM2A8 probe, primary screen, torsin A project, cell lysate, small-molecule microarray, fluorescence 635/667 (AID 1065); conditions: higher = more signal, COS7 lysate expressing mutant human TOR1A
[3] = binders of probe aFGF2 on microarray, primary screen, stem cell growth factor project, biochemical, small-molecule microarray, fluorescence 635/667 (AID 1067); conditions: higher = more signal;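 also: measures binding of biotinylated aFGF2 protein to printed compounds on slides; z-score merges feature fluorescence and signal-to-noise across triplicate slides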
[4] = binders of probe aFGF10 on microarray, primary screen, stem cell growth factor project, biochemical, small-molecule microarray, fluorescence 635/667 (AID 1071); conditions: higher = more signal;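 also: score merges 667 nm spot intensity and signal to noise from triplicate slides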
[5] = target: Neurogenic locus notch homolog protein 2 (Homo sapiens) (UniProt Q04721); assay: Notch2 binders on small-molecule microarrays, primary screen, biochemical, small-molecule microarray, 635 nm fluorescence, stem cell growth factors (AID 1073); conditions: Notch2 binding, higher = more signal
[6] = target: Pro-neuregulin-1, membrane-bound isoform (Homo sapiens) (UniProt Q02297); assay: NRG1 binders on small-molecule microarrays, primary screen, psychiatric disease protein project, biochemical, small-molecule microarray, fluorescence 635/667 (AID 1075); conditions: NRG1 binding, 635 nm fluorescence, higher = more signal;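 also: score combines 667 nm spot fluorescence with signal to noise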
[7] = tested on: Neuregulin-1 EGF-like domain; assay: binders of neuregulin-1 EGF-like domain, primary screen, biochemical, small-molecule microarray, 635 nm fluorescence (AID 1081); conditions: small-molecule microarray binding, higher = more signal;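 also: binding of the protein to compounds printed on small-molecule microarray slides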
[8] = FRG1 promoter luciferase signal modulators, primary screen, FRG1 inhibition for FSHD, cell-based, C2C12 myotubes, firefly/Renilla luciferase, luminescence (AID 1084); conditions: higher = more signal, called active from +8 up or from −8 down
[9] = binders of probe aFST on microarray, primary screen, stem cell growth factor project, biochemical, small-molecule microarray, fluorescence 635/667 (AID 1086); conditions: higher = more signal;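 also: score merges 667 nm fluorescence with signal-to-noise of each printed compound spot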
[10] = binders of probe aHhip on microarray, primary screen, stem cell growth factor project, biochemical, small-molecule microarray, fluorescence 635/667 (AID 1087); conditions: higher = more signal;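 also: score merges spot fluorescence at 667nm with spot signal to noise ratio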
[11] = tested on: PRMT1 (protein arginine N-methyltransferase 1); assay: PRMT1 binders on small-molecule microarrays, primary screen, biochemical, small-molecule microarray, 635 nm fluorescence (AID 1088); conditions: small-molecule microarray binding, higher = more signal;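 also: binding of Prmt1 protein to compounds spotted on small-molecule microarray slides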
[12] = yeast growth modulation, basal conditions, primary screen, YJM789 clinical isolate, OD600, 24 h (AID 1089);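 also: growth of clinical yeast isolate S. cerevisiae YJM 789 seeded 1000 cells per well; test concentration not given here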; conditions: S. cerevisiae YJM789 growth, higher = more signal, called active from +8 up or from −8 down
[13] = fission yeast growth modulation, primary screen, strain 972, OD600, 24 h, no modulator (AID 1090);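 also: basal condition with compound alone and no growth modifier present; test concentration not given here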; conditions: S. pombe 972 growth, higher = more signal, called active from +8 up or from −8 down
[14] = S. cerevisiae growth modulation with rapamycin, primary screen, strain BY4716, OD600, 96 h (AID 1091); conditions: higher = more signal, called active from +8 up or from −8 down; also: test concentration not given here
[15] = target: Torsin-1A-interacting protein 2 (Homo sapiens) (UniProt Q8NFQ8); assay: LULL1 binders on small-molecule microarray, primary screen, cell lysate, human LULL1 lysate, 635/667 nm fluorescence (AID 1092); conditions: hLULL1 lysate binding, 635 nm fluorescence, higher = more signal;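 also: probe is lysate of COS7 cells overexpressing human LULL1; score merges per-feature 667 nm fluorescence with signal-to-noise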
[16] = E. coli growth modulation, two-sided OD650, primary screen, E. coli filamentation project, strain DRC41, 24 h (AID 1093); conditions: OD650, 24 h, higher = more signal, called active from +8 up or from −8 down;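 also: MC1000 strain lacking acrAB efflux and sulA so SOS filamentation is blocked; test concentration not given here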
[17] = small-molecule microarray binders of probe aLefty2, primary screen, biochemical, biotinylated probe, 635/667 nm fluorescence (AID 1094); conditions: higher = more signal;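 also: score merges spot fluorescence near 667 nm with spot signal-to-noise ratio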
[18] = tested on: Noggin (protein binding on small-molecule microarray); assay: Noggin binders on small-molecule microarray, primary screen, biochemical, 635/667 nm fluorescence (AID 1095); conditions: 635 nm fluorescence, higher = more signal;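 also: score merges 667 nm feature fluorescence with signal to noise over triplicate slides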
[19] = target: Neurogenic locus notch homolog protein 3 (Homo sapiens) (UniProt Q9UM47); assay: NOTCH3 binders on small-molecule microarray, primary screen, biochemical, 635/667 nm fluorescence (AID 1096); conditions: NOTCH3 binding, 635 nm fluorescence, higher = more signal
[20] = small-molecule microarray binders of probe aEGFR, primary screen, biochemical, biotinylated probe, 635/667 nm fluorescence (AID 1097); conditions: higher = more signal;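 also: probe is a biotinylated anti-EGFR antibody binding compounds printed on slides; score combines fluorescence near 667 nm and signal to noise of each spot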

Chain of Neurogenic locus notch homolog protein 3 (Homo sapiens) (Q9UM47 whole entry, looked up): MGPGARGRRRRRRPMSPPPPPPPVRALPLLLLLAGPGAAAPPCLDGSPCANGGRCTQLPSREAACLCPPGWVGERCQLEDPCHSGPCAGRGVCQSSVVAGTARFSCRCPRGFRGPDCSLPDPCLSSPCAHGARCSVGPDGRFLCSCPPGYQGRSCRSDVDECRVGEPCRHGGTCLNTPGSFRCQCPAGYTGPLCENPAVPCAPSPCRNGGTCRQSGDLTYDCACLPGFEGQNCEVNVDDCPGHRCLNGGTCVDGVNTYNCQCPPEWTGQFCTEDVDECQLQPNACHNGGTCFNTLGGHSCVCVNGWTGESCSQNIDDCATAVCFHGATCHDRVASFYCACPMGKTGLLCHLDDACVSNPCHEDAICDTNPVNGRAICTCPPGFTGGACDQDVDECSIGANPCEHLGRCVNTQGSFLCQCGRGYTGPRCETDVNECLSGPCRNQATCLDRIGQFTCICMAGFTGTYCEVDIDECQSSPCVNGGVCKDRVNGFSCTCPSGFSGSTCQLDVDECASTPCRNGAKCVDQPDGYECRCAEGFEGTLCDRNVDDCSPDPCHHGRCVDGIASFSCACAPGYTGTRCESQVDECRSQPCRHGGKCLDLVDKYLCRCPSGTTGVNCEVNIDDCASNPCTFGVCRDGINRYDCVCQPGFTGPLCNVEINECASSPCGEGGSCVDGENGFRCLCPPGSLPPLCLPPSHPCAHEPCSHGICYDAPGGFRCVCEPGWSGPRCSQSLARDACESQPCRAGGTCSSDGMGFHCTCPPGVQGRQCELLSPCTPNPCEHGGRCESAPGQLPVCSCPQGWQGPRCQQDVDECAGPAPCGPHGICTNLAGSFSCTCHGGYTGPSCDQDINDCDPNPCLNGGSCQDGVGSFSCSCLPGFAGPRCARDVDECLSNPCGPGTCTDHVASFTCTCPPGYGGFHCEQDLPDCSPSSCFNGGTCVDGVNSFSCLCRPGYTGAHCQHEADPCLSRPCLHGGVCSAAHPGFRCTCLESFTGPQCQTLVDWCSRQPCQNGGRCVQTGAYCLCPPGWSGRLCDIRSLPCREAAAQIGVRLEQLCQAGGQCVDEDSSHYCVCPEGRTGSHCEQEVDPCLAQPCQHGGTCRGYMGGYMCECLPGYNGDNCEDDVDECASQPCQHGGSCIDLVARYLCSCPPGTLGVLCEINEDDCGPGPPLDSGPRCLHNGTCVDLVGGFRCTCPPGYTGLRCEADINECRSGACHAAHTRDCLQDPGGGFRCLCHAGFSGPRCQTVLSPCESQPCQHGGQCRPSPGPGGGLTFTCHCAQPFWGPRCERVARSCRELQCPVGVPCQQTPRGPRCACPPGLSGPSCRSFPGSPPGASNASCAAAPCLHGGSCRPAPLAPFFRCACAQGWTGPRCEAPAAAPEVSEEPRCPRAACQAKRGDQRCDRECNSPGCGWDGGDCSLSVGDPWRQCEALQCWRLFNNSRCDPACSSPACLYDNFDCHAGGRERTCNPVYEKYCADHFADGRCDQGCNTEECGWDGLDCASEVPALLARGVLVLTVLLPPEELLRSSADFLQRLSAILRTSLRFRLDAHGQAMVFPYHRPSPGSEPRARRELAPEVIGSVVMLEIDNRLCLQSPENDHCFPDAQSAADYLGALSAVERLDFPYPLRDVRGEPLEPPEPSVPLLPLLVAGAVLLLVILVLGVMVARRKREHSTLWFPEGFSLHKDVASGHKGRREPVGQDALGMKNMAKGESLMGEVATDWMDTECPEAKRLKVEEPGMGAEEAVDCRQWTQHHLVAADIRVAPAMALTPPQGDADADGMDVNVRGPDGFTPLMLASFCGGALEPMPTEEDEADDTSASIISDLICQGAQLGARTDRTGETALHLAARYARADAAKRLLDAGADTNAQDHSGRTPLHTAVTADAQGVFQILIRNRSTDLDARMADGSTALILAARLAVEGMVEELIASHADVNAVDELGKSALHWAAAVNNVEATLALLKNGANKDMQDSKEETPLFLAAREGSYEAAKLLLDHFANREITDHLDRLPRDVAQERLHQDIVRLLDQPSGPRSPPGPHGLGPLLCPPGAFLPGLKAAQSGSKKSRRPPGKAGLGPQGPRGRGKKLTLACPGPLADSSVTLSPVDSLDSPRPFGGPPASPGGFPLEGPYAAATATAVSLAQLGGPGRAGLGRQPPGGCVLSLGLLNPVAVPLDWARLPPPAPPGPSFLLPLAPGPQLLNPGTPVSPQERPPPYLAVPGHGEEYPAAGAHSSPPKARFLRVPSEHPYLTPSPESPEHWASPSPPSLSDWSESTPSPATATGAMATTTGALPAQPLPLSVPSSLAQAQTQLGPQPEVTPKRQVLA
Chain of Neurogenic locus notch homolog protein 2 (Homo sapiens) (Q04721 whole entry, looked up, canonical isoform): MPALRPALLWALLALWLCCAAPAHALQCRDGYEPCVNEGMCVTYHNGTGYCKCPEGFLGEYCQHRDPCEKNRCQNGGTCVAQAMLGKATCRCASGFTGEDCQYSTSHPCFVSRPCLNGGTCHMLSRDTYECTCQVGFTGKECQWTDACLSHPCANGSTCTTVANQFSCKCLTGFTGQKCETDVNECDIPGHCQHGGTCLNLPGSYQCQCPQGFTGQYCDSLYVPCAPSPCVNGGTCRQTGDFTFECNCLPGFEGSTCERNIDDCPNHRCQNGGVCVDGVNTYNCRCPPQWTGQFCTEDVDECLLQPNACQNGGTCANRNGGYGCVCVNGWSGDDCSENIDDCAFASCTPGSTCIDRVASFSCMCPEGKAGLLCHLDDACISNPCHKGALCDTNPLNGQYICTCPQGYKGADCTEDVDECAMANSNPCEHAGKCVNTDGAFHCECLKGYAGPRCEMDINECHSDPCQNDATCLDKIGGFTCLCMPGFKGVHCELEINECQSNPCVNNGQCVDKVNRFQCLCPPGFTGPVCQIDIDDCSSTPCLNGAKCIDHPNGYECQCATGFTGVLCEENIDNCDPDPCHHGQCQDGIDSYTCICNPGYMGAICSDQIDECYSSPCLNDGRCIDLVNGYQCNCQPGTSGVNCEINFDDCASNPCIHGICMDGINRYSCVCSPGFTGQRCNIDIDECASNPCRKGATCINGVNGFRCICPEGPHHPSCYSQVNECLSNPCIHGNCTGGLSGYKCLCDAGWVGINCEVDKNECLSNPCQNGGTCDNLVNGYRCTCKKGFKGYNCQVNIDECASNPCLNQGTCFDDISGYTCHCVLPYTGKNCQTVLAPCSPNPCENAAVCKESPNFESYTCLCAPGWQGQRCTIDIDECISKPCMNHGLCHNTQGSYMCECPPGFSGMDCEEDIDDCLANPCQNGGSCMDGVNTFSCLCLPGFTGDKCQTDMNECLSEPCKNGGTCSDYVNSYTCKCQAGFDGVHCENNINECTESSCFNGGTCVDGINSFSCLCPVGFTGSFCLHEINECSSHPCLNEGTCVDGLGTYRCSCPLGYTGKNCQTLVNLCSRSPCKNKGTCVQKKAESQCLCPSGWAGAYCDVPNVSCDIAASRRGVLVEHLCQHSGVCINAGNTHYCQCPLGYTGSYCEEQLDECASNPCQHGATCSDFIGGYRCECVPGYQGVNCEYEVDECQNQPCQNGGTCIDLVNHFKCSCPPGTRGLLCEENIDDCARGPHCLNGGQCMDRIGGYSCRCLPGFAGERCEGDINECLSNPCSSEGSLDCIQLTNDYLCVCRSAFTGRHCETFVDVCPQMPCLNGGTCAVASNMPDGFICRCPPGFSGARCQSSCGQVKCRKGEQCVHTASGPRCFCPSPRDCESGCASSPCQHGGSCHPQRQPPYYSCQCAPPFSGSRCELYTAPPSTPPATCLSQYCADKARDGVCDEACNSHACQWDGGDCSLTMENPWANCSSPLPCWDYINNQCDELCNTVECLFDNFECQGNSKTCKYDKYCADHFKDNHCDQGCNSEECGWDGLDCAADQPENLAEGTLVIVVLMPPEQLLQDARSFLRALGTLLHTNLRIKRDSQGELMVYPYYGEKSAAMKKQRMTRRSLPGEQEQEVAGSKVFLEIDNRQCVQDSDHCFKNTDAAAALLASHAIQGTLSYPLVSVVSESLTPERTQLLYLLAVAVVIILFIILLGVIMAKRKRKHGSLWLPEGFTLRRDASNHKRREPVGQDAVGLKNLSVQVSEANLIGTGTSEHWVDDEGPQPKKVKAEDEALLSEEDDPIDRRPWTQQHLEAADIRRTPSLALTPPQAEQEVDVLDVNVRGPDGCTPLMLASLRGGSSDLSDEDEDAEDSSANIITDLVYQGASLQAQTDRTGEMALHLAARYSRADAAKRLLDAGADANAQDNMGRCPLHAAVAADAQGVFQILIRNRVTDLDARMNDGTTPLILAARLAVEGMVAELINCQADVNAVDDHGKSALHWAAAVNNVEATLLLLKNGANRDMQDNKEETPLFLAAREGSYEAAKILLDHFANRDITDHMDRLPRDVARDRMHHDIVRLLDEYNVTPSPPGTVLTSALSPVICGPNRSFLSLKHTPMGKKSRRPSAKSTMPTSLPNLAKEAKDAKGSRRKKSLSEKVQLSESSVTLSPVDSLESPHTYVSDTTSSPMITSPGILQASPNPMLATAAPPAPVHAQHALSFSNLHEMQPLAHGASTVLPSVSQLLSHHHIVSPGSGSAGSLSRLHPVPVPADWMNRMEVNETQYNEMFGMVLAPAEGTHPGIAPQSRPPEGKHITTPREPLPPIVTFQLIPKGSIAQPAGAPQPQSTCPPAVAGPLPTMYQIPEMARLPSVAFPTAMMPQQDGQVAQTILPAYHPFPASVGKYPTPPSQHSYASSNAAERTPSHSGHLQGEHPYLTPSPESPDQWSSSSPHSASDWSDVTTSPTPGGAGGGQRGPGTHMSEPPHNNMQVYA

SMILES | composite z-score [1] | composite z-score [2] | composite z-score [3] | composite z-score [4] | composite z-score [5] | composite z-score [6] | composite z-score [7] | z-score [8] | composite z-score [9] | composite z-score [10] | composite z-score [11] | z-score [12] | z-score [13] | z-score [14] | composite z-score [15] | z-score [16] | composite z-score [17] | composite z-score [18] | composite z-score [19] | composite z-score [20]
CC(C)CCC[C@@H](C)[C@H]1CC[C@@]2(C)C3=C(CC[C@]12C)[C@@]1(C)CC[C@H](OC(=O)c2ccc(Br)cc2)C(C)(C)C1CC3 (stereo not given in full) | -0.571 | 0.193 | -0.128 | 0.541 | 0.5 | 0.0933 | 0.439 | -0.879 (inactive) | 0.0941 | -0.126 | 0.739 | -1.15 (inactive) | -1.28 (inactive) | -0.346 (inactive) | 0.172 | 2.77 (inactive) | -0.0542 | 0.326 | 0.888 | -0.0333
CC=CC(O)C1C=CC2C(=O)N(c3ccccc3)C(=O)C2N1Nc1ccc([N+](=O)[O-])cc1 (stereo not given) | -0.241 | 0.0149 | -0.0534 | 0.407 | 0.998 | 1.69 | 0.981 | 0.515 (inactive) | 0.126 | -0.0003 | 0.725 | -0.0987 (inactive) | 1.17 (inactive) | 1.44 (inactive) | 2.65 | -0.699 (inactive) | -0.0931 | 0.257 | 0.512 | 0.0007
C=CCOC(=O)[C@H]1[C@@H]2C(=O)O[C@@H](c3ccccc3)[C@@H](c3ccccc3)N2[C@@H](c2ccc(OCCOC(=O)[C@H]3C[C@H]4C(=O)N[C@@H](CCCC[N+](C)(C)C)C(=O)N4[C@H]3c3cccc(OCCO)c3)cc2)[C@]12C(=O)Nc1ccc(I)cc12 | -0.345 | 0.46 | -0.0937 | 0.723 | 0.312 | 0.288 | 0.755 | 0.707 (inactive) | -0.278 | -0.126 | 1.29 | 1.11 (inactive) | 2.23 (inactive) | 4.75 (inactive) | 0.7 | 0.396 (inactive) | -0.166 | 0.673 | 0.456 | 0.002
CN(C)CCCN1C(=O)[C@@]2(c3ccc([N+](=O)[O-])cc3)CC(=O)N(CC34CC5CC(CC(C5)C3)C4)[C@@H]2c2ccc(CO)cc21 | -0.106 | -0.429 | -0.0276 | 0.0318 | -0.346 | 0.742 | 0.72 | 0.0832 (inactive) | 0.0267 | 0.0024 | 1.54 | 0.296 (inactive) | -0.505 (inactive) | -1.06 (inactive) | 3.29 | 0.304 (inactive) | -0.116 | -0.378 | 0.214 | -0.12
C=C(C(=O)CC[C@H](OC(C)=O)c1cccc(OCCO)c1)C(C)C | 0.125 | -0.152 | -0.189 | -0.582 | -0.739 | 0.007 | -0.526 | 0.422 (inactive) | -0.675 | -0.0994 | 0.385 | 0.574 (inactive) | -0.299 (inactive) | -0.0905 (inactive) | 0.355 | 1.04 (inactive) | -0.121 | -0.621 | -0.594 | -0.113
COC(=O)c1c(CC[C@@H](CO)NC(=O)N[C@H](Cn2cc(-c3ccccc3C)nn2)C(C)C)oc(C(C)=O)c1C(=O)OC | -0.157 | -1.08 | -0.129 | 0.415 | -1.18 | 0.638 | 0.309 | 0.87 (inactive) | -0.205 | 0.145 | -0.469 | -0.147 (inactive) | -0.644 (inactive) | 0.467 (inactive) | -0.351 | 0.537 (inactive) | -0.29 | -0.0001 | -0.465 | -0.218
C[C@]1(C(=O)NCCN2CCOCC2)c2ccccc2C(=O)N(Cc2ccc(OC(F)(F)F)cc2)[C@H]1c1ccc(CO)cc1 | 0.0198 | 0.317 | -0.146 | -0.735 | -0.375 | 2.05 | 1.02 | -2.39 (inactive) | 0.045 | -0.236 | 0.562 | -0.15 (inactive) | -0.859 (inactive) | -0.854 (inactive) | 1.82 | 0.365 (inactive) | -0.0823 | 0.557 | 0.164 | -0.213
C=CCC(OC(C)=O)[C@@H]1[C@@H](N(Cc2cc3ccccc3o2)C(=O)c2ccc(C)cc2)c2cc(OCCCO)ccc2N1C(=O)Cc1ccc2ccccc2c1 (stereo not given in full) | 0.222 | -0.603 | 0.0755 | 0.113 | -0.242 | -0.0075 | -0.345 | -0.286 (inactive) | 0.292 | 0.107 | -0.208 | 0.627 (inactive) | -0.423 (inactive) | 0.469 (inactive) | 0.0257 | 2.18 (inactive) | 0.18 | 1.81 | -0.725 | -0.094
CN1C(=O)[C@@]2(CCS(=O)(=O)c3ccccc3)N=C(c3ccc(OCCCO)cc3)O[C@H]2c2ccccc21 | 0.185 | 0.394 | -0.102 | 0.832 | 1.45 | 1.59 | 1.34 | -3.84 (inactive) | 1.09 | -0.04 | 1.53 | -0.175 (inactive) | -0.585 (inactive) | 2.05 (inactive) | 3.05 | 0.708 (inactive) | 0.276 | 0.931 | 0.377 | -0.0493
CC(=O)n1cc(C(O)C2C=CC3C(=O)N(Cc4ccccc4)C(=O)C3N2n2cnnc2)c2ccccc21 (stereo not given) | -0.317 | 0.47 | -0.0218 | -0.0821 | 0.145 | -0.0307 | 0.351 | 0.186 (inactive) | 0.426 | -0.268 | 0.77 | -0.423 (inactive) | 0.552 (inactive) | 0.192 (inactive) | 1.23 | -0.901 (inactive) | -0.0858 | -0.415 | 0.193 | 0.728
